Experimental findings from PubChem BioAssay (EPA / NIEHS) are described below.

Structures are written as SMILES. Values joined by “and” are separate entries in the source; they are usually repeats but may differ in a detail not shown here. Equal entries are not always repeated. Results filed as inconclusive are left out. Some structures have more than one record in an assay (separate samples or runs), and their calls can disagree. Active and inactive are the calls of the source. The calls were made as follows, unless noted: active = hit-call score of the fitted dose curve at least 0.9, where 1 is the maximum; inconclusive = response in the unintended direction; inactive = score below 0.9.

The target of assay [1] is Retinoic acid receptor alpha (Homo sapiens) (UniProt P10276). Briefly: ATG_DR5_RAR_CIS: Attagene CIS-FACTORIAL HepG2 Assay for human Retinoic Acid Receptor Alpha (RARE), DR5 submotif (AID 2282934; active = hit-call score of the fitted dose curve at least 0.9, where 1 is the maximum; inactive = score below 0.9). The note with it: HepG2 Attagene cis-factorial RARE DR5 reporter, mRNA; actives raise or lower the signal. In outline:
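Transfected HepG2 reporter cells are exposed to chemicals for 24 h. Then RNA is extracted and the DR5 element reporter transcript is measured by RT-PCR and capillary electrophoresis, with bidirectional curve fitting relative to DMSO.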

In assay [2] the target is Bile acid receptor (Homo sapiens) (UniProt Q96RI1). Briefly: ATG_IR1_CIS: Attagene CIS-FACTORIAL HepG2 Assay for human Nuclear Receptor Subfamily 1 Group H Member 4 (NR1H4), IR1 submotif (AID 2282946; active = hit-call score of the fitted dose curve at least 0.9, where 1 is the maximum; inactive = score below 0.9). The note with it: IR1 reporter transcription, actives raise or lower the signal. In outline: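 Readout: reporter transcript levels by RT-PCR with fluorescent capillary electrophoresis, from HepG2 cells transiently transfected with multiplexed cis-regulated reporters and dosed 24 h. Gain- or loss-of-signal fitted versus DMSO negative control.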
Chain of Bile acid receptor (Homo sapiens) (Q96RI1 whole entry, looked up): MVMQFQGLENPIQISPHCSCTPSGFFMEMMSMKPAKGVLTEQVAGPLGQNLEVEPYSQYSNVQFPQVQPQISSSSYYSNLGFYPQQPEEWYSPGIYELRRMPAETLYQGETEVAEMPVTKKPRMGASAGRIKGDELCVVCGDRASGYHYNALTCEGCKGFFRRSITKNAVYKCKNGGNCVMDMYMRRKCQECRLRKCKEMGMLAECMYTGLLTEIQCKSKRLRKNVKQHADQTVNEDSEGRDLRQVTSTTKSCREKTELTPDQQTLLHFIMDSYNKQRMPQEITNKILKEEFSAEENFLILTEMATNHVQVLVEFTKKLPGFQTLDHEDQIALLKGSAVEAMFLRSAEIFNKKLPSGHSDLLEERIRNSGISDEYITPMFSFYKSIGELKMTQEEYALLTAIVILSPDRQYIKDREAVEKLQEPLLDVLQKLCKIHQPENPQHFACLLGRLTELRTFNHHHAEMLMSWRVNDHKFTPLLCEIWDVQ

For assay [3], the target named is Nuclear receptor subfamily 1 group I member 3 (Homo sapiens) (UniProt Q14994). Briefly: ATG_CAR_TRANS: Attagene TRANS-FACTORIAL HepG2 Assay for human Constitutive Androstane Receptor (CAR) (AID 2282969).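 Also: activators raise reporter mRNA above DMSO so AC50 marks induction.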 The note with it: HepG2 Attagene TRANS-FACTORIAL CAR reporter. In outline: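 Steps: transient transfection of HepG2 with multiple GAL4-UAS reporter units; 24 h compound incubation; RNA isolation, RT-PCR, 6-FAM primer extension, HpaI digest; capillary electrophoresis. Gain-of-signal relative to DMSO negative control.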
Chain of Nuclear receptor subfamily 1 group I member 3 (Homo sapiens) (Q14994 whole entry, looked up, the tested form may be a part): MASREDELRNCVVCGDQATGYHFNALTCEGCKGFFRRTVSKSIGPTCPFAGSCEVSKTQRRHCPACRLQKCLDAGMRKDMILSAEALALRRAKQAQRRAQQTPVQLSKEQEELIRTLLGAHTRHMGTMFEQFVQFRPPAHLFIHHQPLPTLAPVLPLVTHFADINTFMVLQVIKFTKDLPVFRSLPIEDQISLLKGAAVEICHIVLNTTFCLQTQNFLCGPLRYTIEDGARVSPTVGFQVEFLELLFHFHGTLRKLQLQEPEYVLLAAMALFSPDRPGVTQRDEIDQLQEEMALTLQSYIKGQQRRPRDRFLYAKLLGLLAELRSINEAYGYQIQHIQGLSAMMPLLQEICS

Assay [4] addresses Oxysterols receptor LXR-beta (Homo sapiens) (UniProt P55055). Briefly: ATG_LXRb_TRANS: Attagene TRANS-FACTORIAL HepG2 Assay for human Liver X Receptor beta (LXRb) (AID 2282981). As to conditions: HepG2 Attagene TRANS GAL4-LXRb reporter, mRNA. In outline:
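Liver-derived HepG2 cells transfected with Gal4-responsive reporters were dosed for 24 h. Activation was scored as rise in reporter mRNA, by RT-PCR and capillary electrophoresis, above DMSO baseline.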

For assay [5], the target named is Hepatocyte nuclear factor 4-alpha (Homo sapiens) (UniProt P41235). Nature of the assay: ATG_HNF4a_TRANS: Attagene TRANS-FACTORIAL HepG2 Assay for human Hepatocyte Nuclear Factor 4 alpha (HNF4a) (AID 2282982). The note with it: HepG2 HNF4a transactivation reporter, mRNA readout. The essentials: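 Using HepG2 liver cells transfected with GAL4-UAS reporter units, chemical-induced mRNA increases were assessed after 24 hours. Fluorescent RT-PCR fragments were separated by capillary electrophoresis and compared with DMSO negative controls.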

Assay [6] has as its target Nuclear receptor subfamily 4 group A member 2 (Homo sapiens) (UniProt P43354). Briefly: ATG_NURR1_TRANS: Attagene TRANS-FACTORIAL HepG2 Assay for human Nuclear Receptor Related Protein 1 (NURR1) (AID 2282985). The note with it: HepG2 Attagene TRANS reporter, mRNA readout. In outline: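 Chimeric NR-Gal4 proteins were expressed in human HepG2 cells bearing GAL4-UAS reporter units, and induced reporter mRNA was quantified 24 h post-dosing by RT-PCR and capillary electrophoresis.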

Assay [7] addresses human Peroxisome Proliferator-activated Receptor alpha (PPARa), PPARA (gene 5465) (UniProt Q07869). Nature of the assay: ATG_PPARa_TRANS: Attagene TRANS-FACTORIAL HepG2 Assay for human Peroxisome Proliferator-activated Receptor alpha (PPARa) (AID 2283001). The essentials:
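Exposure: 24 h, transiently transfected HepG2 cells. Endpoint: GAL4-UAS reporter mRNA, RT-PCR with capillary electrophoresis fluorescence. Baseline: DMSO; increases fitted.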

For assay [8], the target named is human Peroxisome Proliferator-activated Receptor delta (PPARd), PPARD (gene 5467) (UniProt Q03181). Briefly: ATG_PPARd_TRANS: Attagene TRANS-FACTORIAL HepG2 Assay for human Peroxisome Proliferator-activated Receptor delta (PPARd) (AID 2283002). In outline: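 Measured quantity: GAL4-UAS reporter transcript induction in HepG2 after 24 h chemical dosing, with NR-Gal4 chimeras supplied by transient transfection. Detection by RT-PCR and capillary electrophoresis; upward fit against DMSO.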
Chain of human Peroxisome Proliferator-activated Receptor delta (PPARd), PPARD (gene 5467) (Q03181 whole entry, looked up, the tested form may be a part): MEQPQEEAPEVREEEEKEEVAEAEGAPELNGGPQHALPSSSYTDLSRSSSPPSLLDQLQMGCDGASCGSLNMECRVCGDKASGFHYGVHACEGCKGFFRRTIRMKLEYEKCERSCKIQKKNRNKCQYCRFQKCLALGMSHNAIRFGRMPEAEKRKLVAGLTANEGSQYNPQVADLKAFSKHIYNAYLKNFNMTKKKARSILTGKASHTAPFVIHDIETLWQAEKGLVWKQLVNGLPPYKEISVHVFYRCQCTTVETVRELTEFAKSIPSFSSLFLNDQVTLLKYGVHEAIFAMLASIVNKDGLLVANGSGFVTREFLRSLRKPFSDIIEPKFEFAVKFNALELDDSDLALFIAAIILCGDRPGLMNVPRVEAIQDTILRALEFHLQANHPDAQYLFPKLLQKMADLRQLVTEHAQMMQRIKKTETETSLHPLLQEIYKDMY

Assay [9] in a line: TOX21_p53_BLA_p2_viability: Viability Assessment in the Tox21 HCT-116 p53 Agonism Beta-lactamase Assay, Phase 2 (AID 2283591).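 Also: compound exposure lasted 16 h at 37 °C; actives lower the ATP signal meaning cytotoxicity.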 The essentials:
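HCT-116 p53-bla cells (4000/well) rested 5 h at 37C, then received compounds in DMSO (217-fold dilution) for 16 h at 37C, 5% CO2. After the CCF4 read, CellTiter-Glo was added; ATP luminescence was read after 30 min at room temperature.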

Assay [10] in a line: TOX21_p53_BLA_p3_viability: Viability Assessment in the Tox21 HCT-116 p53 Agonism Beta-lactamase Assay, Phase 3 (AID 2283593).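 Also: cells exposed to compound for 16 h before reading.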 In outline: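 HCT-116 cells (4000/well) rested 5 h at 37C, then got DMSO compounds by pin tool (217-fold dilution) for 16 h at 37C, 5% CO2. After the bla read, CellTiter-Glo was added and luminescence read at 30 min, room temperature.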
Assay [11] deals with Cellular tumor antigen p53 (Homo sapiens) (UniProt P04637). Nature of the assay: TOX21_p53_BLA_p3_ratio: Tox21 HCT-116 p53 Agonism Beta-lactamase Assay, Ratio, Phase 3 (AID 2283596). The essentials: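 Cells were seeded at 4000/well, rested 5 h at 37C, then dosed with DMSO compound solutions (217-fold dilution) for 16 h. CCF4-AM substrate was loaded for 2 h at room temperature, and the 460/530 nm emission ratio was fitted for gain of signal versus DMSO.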
Chain of Cellular tumor antigen p53 (Homo sapiens) (P04637 whole entry, looked up): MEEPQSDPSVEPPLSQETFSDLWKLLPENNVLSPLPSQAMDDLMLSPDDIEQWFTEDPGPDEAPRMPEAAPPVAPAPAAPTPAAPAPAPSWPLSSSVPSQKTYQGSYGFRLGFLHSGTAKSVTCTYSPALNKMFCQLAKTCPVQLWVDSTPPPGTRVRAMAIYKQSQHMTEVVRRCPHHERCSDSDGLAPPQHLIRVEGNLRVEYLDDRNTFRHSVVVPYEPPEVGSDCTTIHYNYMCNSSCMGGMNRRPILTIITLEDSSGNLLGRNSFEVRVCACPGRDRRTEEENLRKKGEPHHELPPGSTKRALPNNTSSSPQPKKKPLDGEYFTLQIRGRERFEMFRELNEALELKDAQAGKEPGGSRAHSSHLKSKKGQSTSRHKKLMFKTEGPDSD

Assay [12] is described as follows: TOX21_p53_BLA_p4_viability: Viability Assessment in the Tox21 HCT-116 p53 Agonism Beta-lactamase Assay, Phase 4 (AID 2283597).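 Also: hits lower the luminescence signal meaning cytotoxicity.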 The essentials: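 Readout: ATP luminescence (CellTiter-Glo), measured 30 min after reagent addition at RT. The reagent followed a 2 h CCF4-AM incubation, and the cells had been exposed to compound for 16 h at 37C.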
For assay [13], the target named is Oxysterols receptor LXR-alpha (Homo sapiens) (UniProt Q13133). Nature of the assay: ATG_LXRa_TRANS: Attagene TRANS-FACTORIAL HepG2 Assay for human Liver X Receptor alpha (LXRa) (AID 2282980). The note with it: HepG2 Attagene TRANS reporter, LXRa transactivation. The essentials:
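Transfect HepG2 with GAL4-UAS multiplex reporter constructs (TRANS format, chimeric receptor-GAL4); treat 24 h; extract RNA, reverse-transcribe, PCR-amplify, FAM-label, HpaI-digest; resolve fragments by capillary electrophoresis. Upward response vs DMSO.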

The target in assay [14] is Nuclear receptor subfamily 1 group I member 2 (Homo sapiens) (UniProt O75469). Briefly: ATG_PXR_TRANS: Attagene TRANS-FACTORIAL HepG2 Assay for human Pregnane X Receptor (PXR) (AID 2283008). The essentials: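 Transient HepG2 transfectants carrying multiplexed reporter transcription units; PXR activity read through a Gal4 chimera. 24 h exposure. RT-PCR/CE fluorescence; upward curve fit referenced to DMSO.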
Chain of Nuclear receptor subfamily 1 group I member 2 (Homo sapiens) (O75469 whole entry, looked up, the tested form may be a part): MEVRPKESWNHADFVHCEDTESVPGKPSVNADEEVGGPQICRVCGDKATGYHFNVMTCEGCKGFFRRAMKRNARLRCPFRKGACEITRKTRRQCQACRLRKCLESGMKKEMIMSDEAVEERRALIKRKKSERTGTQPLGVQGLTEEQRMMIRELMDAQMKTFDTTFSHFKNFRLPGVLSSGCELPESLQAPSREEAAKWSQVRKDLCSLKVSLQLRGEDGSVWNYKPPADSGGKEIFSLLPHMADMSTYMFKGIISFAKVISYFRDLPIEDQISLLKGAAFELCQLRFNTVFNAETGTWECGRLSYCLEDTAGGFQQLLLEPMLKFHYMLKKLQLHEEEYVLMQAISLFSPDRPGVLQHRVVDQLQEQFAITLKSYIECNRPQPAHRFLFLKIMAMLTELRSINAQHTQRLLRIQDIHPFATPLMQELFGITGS

The target of assay [15] is human RAR-related Orphan Receptor beta (RORb), RORB (gene 6096) (UniProt Q92753). Nature of the assay: ATG_RORb_TRANS: Attagene TRANS-FACTORIAL HepG2 Assay for human RAR-related Orphan Receptor beta (RORb) (AID 2283010). In outline: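 Multiplexed transcription-factor reporter assay: HepG2 cells transiently carrying NR-Gal4/GAL4-UAS constructs, 24 h treatment, mRNA quantified by RT-PCR plus capillary electrophoresis fluorescence; activity scored as induction over DMSO.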

Assay [16] in a line: ATG_XTT_Cytotoxicity: Cytotoxicity Assessment in the Attagene TRANS-FACTORIAL HepG2 Assay (AID 2283584). In outline:
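Cells: human HepG2, transiently transfected with MRTU reporter constructs. Exposure 24 h. Readout: XTT, cell number. Baseline/neg ctrl DMSO; loss-of-signal scored.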

Assay [17] deals with human Vitamin D Receptor (VDR), VDR (gene 7421) (UniProt P11473). Nature of the assay: ATG_VDR_TRANS: Attagene TRANS-FACTORIAL HepG2 Assay for human Vitamin D Receptor (VDR) (AID 2283022). The essentials: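 Steps: transfect HepG2 with GAL4-UAS-driven reporter constructs; dose compounds 24 h; isolate RNA, reverse-transcribe, PCR-amplify with 6-FAM-labelled primer extension and HpaI digestion; quantify fragments by capillary electrophoresis relative to DMSO.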

Assay [18] in a line: ATG_GAL4_TRANS: Attagene TRANS-FACTORIAL HepG2 Assay for GAL4 (Internal Marker) (AID 2282976). The note with it: HepG2 Attagene TRANS GAL4 internal marker reporter. The essentials:
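First, HepG2 cells were transfected with reporter units under GAL4-UAS control. Next, they were treated with chemical for 24 h. Finally, RNA was reverse-transcribed, PCR-amplified, FAM-labelled and resolved by capillary electrophoresis, with induction scored against DMSO.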

Assay [19] concerns the target human RAR-related Orphan Receptor gamma (RORg), RORC (gene 6097) (UniProt P51449). Nature of the assay: ATG_RORg_TRANS: Attagene TRANS-FACTORIAL HepG2 Assay for human RAR-related Orphan Receptor gamma (RORg) (AID 2283011). The essentials:
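First, HepG2 liver cells were transfected with GAL4-UAS-driven reporter constructs and the RORg-Gal4 fusion. Next, they were treated with chemical for 24 h. Finally, reporter mRNA was quantified by RT-PCR and capillary electrophoresis, with upward activity fitted against DMSO.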

Assay [20] in a line: CCTE_Harrill_HTTr_Viability_MCF7: CCTE's 6-hour Cell Viability Assessment for the High-Throughput Transcriptomics (HTTr) Platform, in MCF-7 cells cultured in DMEM + 10% fetal bovine serum, Harrill Lab (AID 2284010; active = hit-call score of the fitted dose curve at least 0.9, where 1 is the maximum; inactive = score below 0.9). In outline: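 Eight-point concentration series, six-hour exposure. Propidium iodide exclusion imaged to assess membrane integrity as a cytotoxicity readout; bidirectional fitting was done with DMSO as negative control and activity baseline.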

Chain of human Peroxisome Proliferator-activated Receptor alpha (PPARa), PPARA (gene 5465) (Q07869 whole entry, looked up, the tested form may be a part): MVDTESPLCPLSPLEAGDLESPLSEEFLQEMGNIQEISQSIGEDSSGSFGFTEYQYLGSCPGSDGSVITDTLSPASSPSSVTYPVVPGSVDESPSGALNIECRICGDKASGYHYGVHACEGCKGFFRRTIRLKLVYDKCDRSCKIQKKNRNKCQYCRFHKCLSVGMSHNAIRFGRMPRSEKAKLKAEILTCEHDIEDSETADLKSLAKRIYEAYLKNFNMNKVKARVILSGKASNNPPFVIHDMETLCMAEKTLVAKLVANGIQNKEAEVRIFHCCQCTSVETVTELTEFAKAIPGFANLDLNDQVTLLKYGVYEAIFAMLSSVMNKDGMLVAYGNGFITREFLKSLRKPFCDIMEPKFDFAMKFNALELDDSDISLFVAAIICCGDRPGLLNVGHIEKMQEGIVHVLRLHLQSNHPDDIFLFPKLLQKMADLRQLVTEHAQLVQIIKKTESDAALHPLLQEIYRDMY
Chain of Oxysterols receptor LXR-alpha (Homo sapiens) (Q13133 whole entry, looked up, the tested form may be a part): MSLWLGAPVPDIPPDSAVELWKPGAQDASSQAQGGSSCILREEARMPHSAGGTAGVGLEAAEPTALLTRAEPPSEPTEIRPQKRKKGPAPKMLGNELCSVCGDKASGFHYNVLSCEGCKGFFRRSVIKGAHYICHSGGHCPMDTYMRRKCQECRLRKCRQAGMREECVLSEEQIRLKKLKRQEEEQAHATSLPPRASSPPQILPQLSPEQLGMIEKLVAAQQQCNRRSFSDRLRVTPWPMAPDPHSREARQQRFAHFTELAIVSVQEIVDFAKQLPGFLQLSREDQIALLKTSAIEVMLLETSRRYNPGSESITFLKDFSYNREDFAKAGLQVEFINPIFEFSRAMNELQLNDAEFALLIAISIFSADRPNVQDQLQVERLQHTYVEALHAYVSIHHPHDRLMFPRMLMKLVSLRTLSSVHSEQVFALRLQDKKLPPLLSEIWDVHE
Chain of Nuclear receptor subfamily 4 group A member 2 (Homo sapiens) (P43354 whole entry, looked up, the tested form may be a part): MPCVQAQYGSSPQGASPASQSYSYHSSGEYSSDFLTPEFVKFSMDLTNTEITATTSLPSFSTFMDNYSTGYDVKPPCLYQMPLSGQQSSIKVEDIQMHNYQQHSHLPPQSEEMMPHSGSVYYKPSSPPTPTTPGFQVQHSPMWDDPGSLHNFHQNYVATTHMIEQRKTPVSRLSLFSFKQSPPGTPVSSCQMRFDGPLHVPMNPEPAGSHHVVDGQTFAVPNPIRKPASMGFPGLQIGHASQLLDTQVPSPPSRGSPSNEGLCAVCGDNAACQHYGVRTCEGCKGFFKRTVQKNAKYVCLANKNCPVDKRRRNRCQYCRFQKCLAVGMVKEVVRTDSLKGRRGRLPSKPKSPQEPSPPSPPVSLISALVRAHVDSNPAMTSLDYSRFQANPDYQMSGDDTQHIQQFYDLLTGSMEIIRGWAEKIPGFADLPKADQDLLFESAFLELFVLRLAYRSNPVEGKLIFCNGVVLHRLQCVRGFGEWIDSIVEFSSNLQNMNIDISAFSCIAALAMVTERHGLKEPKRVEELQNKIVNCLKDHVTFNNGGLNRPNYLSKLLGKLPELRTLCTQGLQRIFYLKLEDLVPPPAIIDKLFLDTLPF
Chain of Oxysterols receptor LXR-beta (Homo sapiens) (P55055 whole entry, looked up, the tested form may be a part): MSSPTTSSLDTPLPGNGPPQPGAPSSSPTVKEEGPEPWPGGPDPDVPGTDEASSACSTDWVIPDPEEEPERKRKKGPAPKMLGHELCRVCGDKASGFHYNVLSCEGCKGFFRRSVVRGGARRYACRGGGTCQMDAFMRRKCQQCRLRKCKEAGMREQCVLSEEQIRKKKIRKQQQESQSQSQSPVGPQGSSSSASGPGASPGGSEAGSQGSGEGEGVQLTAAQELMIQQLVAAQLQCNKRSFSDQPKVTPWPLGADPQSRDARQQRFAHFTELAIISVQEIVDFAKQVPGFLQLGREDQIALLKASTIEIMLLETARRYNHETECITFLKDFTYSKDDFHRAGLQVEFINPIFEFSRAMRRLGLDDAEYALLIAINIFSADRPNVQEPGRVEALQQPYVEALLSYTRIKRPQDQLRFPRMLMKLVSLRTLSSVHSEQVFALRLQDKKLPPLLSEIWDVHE
Chain of human RAR-related Orphan Receptor gamma (RORg), RORC (gene 6097) (P51449 whole entry, looked up, the tested form may be a part): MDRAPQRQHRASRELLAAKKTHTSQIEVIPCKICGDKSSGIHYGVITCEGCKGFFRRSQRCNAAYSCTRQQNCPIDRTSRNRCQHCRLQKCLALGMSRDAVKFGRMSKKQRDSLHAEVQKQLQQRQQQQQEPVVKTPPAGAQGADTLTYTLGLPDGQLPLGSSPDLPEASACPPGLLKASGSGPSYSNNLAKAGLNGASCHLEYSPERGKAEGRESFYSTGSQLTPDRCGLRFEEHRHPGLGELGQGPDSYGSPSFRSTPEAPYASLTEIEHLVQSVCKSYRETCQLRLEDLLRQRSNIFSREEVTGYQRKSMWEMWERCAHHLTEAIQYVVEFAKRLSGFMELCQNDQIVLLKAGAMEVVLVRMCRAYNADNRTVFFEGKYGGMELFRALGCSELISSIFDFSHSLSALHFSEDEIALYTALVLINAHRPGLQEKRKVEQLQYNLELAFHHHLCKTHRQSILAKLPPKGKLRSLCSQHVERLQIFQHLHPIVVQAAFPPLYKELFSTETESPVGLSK

With `c1ccc(Nc2ccc3ccccc3c2)cc1`, the molecule was called inactive in assay [1], in assay [2], in assay [3], in assay [4], in assay [5] and in [6]. Further, the call in assay [7], in assay [8], in assay [9], in assay [10] and in assay [11] was inactive. For the same molecule, the AC50 was 63.2 µM (active) in [9]; 73.9 µM (active) and 83 µM (active) in assay [12].
For the molecule `CCCCCCCCCCCC#N`, the AC50 in assay [2] was 165 µM (active); in [14], 19.5 µM (active). Besides, the result in [3], in [13], in [6], in assay [7], in [8] and in assay [15] was inactive. Also, the molecule was classed as inactive in [16] and in assay [11].
With `CSc1nc(N=[N+]=[N-])nc(NC(C)C)n1`, the molecule was called inactive in assay [13], in [4], in [8], in assay [17], in assay [10] and in assay [12]. In assay [14], the AC50 is 14 µM (active).
As for `C=COCCCl`, the result in assay [2], in [18], in assay [13], in assay [7], in assay [15] and in [19] was inactive. For the same molecule, the result in [16] and in [20] was inactive.
As for `CCOC(=O)C1OC1(C)c1ccccc1` (stereo not given), the call in assay [3], in [13], in assay [4], in assay [6], in [7] and in assay [14] was inactive. Further, the outcome in [15], in assay [9], in assay [10], in [11] and in assay [12] was inactive.
For the molecule `C[N+](C)(C)CC(=O)O`, the call in assay [18], in assay [13], in [8], in assay [15], in assay [19] and in [20] was inactive.
Take `O=S(=O)(O)OOS(=O)(=O)O`: the result in assay [4], in [5], in assay [6], in [8] and in assay [19] was inactive.
